# Compounds with a hit are over-represented: about 6.5% of the library has one in this group of screens.
# Lassa entry inh: blocks Lassa virus binding to or entry into cells. Lassa virus pseudotype entry inhibition, cell reporter. Potency, µM (titrated, usually from 37.9 µM), for the others: top-dose activity change, negative = inhibition, actives largely listed as inhibitors. 300,000 compounds, 1.2% hits. AID 540256; calls by dose curve; tested in HEK293 cells; note: potency is the fitted concentration of half-maximal effect; nearly all actives have a fitted effect of over 50% in size
# Vaccinia mCherry: vaccinia inhibition (mCherry reporter); 310,000 compounds, 0.63% hits; Potency, µM (series often up to 36.5 µM), for inactives: at the highest dose activity change, negative = inhibition, actives largely listed as inhibitors; Vaccinia virus mCherry reporter infection, fluorescence; calls by dose curve; tested in A549 cells; note: potency is the fitted concentration of half-maximal effect; nearly all actives have a fitted effect of over 35% in size
# Marburg entry inh: blocks Marburg virus binding to or entry into cells | Marburg virus pseudotyped entry inhibition, cell reporter | Potency, µM (doses to about 37.8 µM), for inactives: at the highest dose activity change, negative = inhibition, usual class: inhibitors | 300,000 compounds, 1.8% hits | AID 540276; calls by dose curve; tested in HEK293 cells; note: potency is the fitted concentration of half-maximal effect
# FMDV antiviral: blocks foot and mouth disease virus. Potency, µM (top dose mostly 57.9 µM), inactives show at the highest dose activity change, negative = inhibition, usual class: inhibitors. FMDV antiviral cell-based qHTS. AID 1159524. 410,000 compounds, 1.2% hits; calls by dose curve; tested in HEK293T cells; note: read-out not given here; potency is the fitted concentration of half-maximal effect; nearly all actives have a fitted effect of over 45% in size
# Vaccinia Venus: vaccinia inhibition (Venus reporter). Vaccinia virus Venus reporter expression, fluorescence. 330,000 compounds, 0.46% hits. Potency, µM (doses to about 36.5 µM), inactives show top-dose activity change, negative = inhibition, usual class: inhibitors; calls by dose curve; tested in A549 cells; note: potency is the fitted concentration of half-maximal effect; nearly all actives have a fitted effect of over 30% in size
# HCMV antiviral: human cytomegalovirus inhibition | HFF cells, HCMV-luciferase reporter, 72 h; hits give low values | 410,000 compounds, 4.5% hits | AID 1259415 | activity change, negative = inhibition, % at 57.5 µM; in the data active = activity change below about -60%; inconclusive = no clear call, values can overlap the other calls; inactive = above about -39%
#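 Inhibition of viral replication was scored as loss of reporter luminescence in HFFs infected with HCMV-luciferase (MOI 1 PFU/cell) for 72 h; compounds tested at 2 doses, normalized to buffer and Salinomycin controls.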
# * hit, by the source's call; i = inactive; ? = inconclusive; . = no result shown; [ ] = dose if it differs, or a comment. % is set by controls: 0 for no effect and ±100 for the full control effect.
SMILES,Lassa entry inh,Vaccinia mCherry,Marburg entry inh,FMDV antiviral,Vaccinia Venus,HCMV antiviral
COc1ccc(-c2noc(N3CCC(C(=O)N4CCN(c5ccccn5)CC4)CC3)n2)cc1,?,.,?,13µM*,.,-83*
CC[N+](C)(CC)CCOC(=O)[C@@](O)(c1ccccc1)C1CCCCC1,.,.,22%,.,.,.
c1ccc2c(c1)cnc1ccccc12,4%,i,22%,23%,-15%,-3
O=C(/C=C\Nc1ccccc1Br)c1ccc2c(c1)OCO2,.,-22%,5.6µM*,-88%,-12%,-33
Cc1ccc(S(=O)(=O)NC(=O)Nc2ccc(N(C)C)cc2)cc1,13µM*,?,?,24%,?,-18
Cc1cccc(N2CCN(C(=O)c3ccc(NS(=O)(=O)c4ccc5[nH]c(=O)[nH]c5c4)cc3)CC2)c1C,-24%,-3%,-15%,12%,-20%,-67*
Oc1c(Cl)cc(Cl)cc1/C=N/Nc1ncc(Br)cn1,?,1.6µM*,?,-15%,?,-94*
CCN1CCN(Cc2ccc(NC(=O)c3ccc(C)c(NC(=O)C(=O)c4c[nH]c5ccccc45)c3)cc2C(F)(F)F)CC1,.,11µM*,.,?,10µM*,-101*
COc1cc(/C=C/C(=O)OCC(=O)N2c3ccccc3NC(=O)C2(C)C)cc(OC)c1OC,.,.,.,28µM*,.,-3
COc1ccc(-c2cc(=O)n(-c3nc4ccccc4[nH]3)[nH]2)cc1,?,.,?,12%,.,-90*
COc1cc(OC)c(NC(=O)Cn2c(=O)nc(-c3ccccc3)c3ccccc32)cc1Cl,6%[46.1 µM],-5%,0%[46.1 µM],-15%,-18%,10
CCCNC(=O)Cn1nc(-c2ccccc2OC)ccc1=O,.,i,.,-24%,-2%,2
O=C(COc1ccc(-c2ccccc2)cc1)N/N=C/c1cc(O)ccc1Br,1%,-12%,6%,-17%,?,-61*
CCN1C(=NCCCCO)NC(c2cccc(C(F)(F)F)c2)C(C(=O)OC)=C1C (stereo not given),.,.,-19%[14.2 µM],.,.,.
Cc1ccc(Cl)cc1NC(=S)N(CCCN1CCOCC1)Cc1ccccn1,11%,-10%,11%,-3%,-10%,-12
CCOC(=O)c1c(C)[nH]c(CCC(=O)Nc2c(Cl)cc(OC)cc2OC)c1C,?,-17%,.,-26%,-12%,2
Cc1csc(NC(=O)CS(=O)(=O)Cc2ccccc2)n1,3%[46.1 µM],-12%,?,21%,-17%,-71*
COC(=O)/C=C/[C@H]1CCCN1c1ccc(OC)cc1,.,.,.,.,.,-14
COc1ccc(NC(=O)Cc2ccc(Cl)cc2Cl)cn1,-10%[46.1 µM],i,7%[46.1 µM],-13%,-4%,-101*
CN(C)c1cccc(-c2nnc(SCC(=O)NCc3ccco3)n2C)c1,.,-6%,.,.,-25%,.
Cc1ccc(C(=O)c2c(C)oc3c2C(=O)C(=O)c2ccccc2-3)cc1,7.1µM*,.,7.9µM*,?,?,.
COc1ccc(CCNc2nc(-c3ccc(NC(C)=O)cc3)cs2)cc1OC,?,-6%,?,25µM*,-18%,-12
Cc1ccc(NC(=O)/C=C/c2ccco2)cc1S(=O)(=O)N1CCCCCC1,.,.,.,0%,.,-89*
O=C(CCCN1C(=O)/C(=C/c2ccccc2)SC1=S)Nc1cccc(O)c1,.,?,.,14%,?,-97*
CCNc1ncc2nc(CCc3ccccc3)c(=O)n(C[C@H]3CCCO3)c2n1,.,.,.,9%,.,.
SMILES,Lassa entry inh,Vaccinia mCherry,Marburg entry inh,FMDV antiviral,Vaccinia Venus,HCMV antiviral
CCN(CC)CCOC(=O)c1ccc(NC(=O)c2cc3c(s2)-c2ccccc2OC3)cc1,.,?,?,-27%,?,-11
NS(=O)(=O)c1ccc(N/N=C/c2cn(-c3ccccc3)nc2-c2cccs2)cc1,?,-20%,?,-25%,?,-77*
COc1ccc(OC)c(NC(=O)CN(C)S(=O)(=O)c2ccc(C(=O)N3CCOCC3)s2)c1,16%[46.1 µM],1%,.,-21%,-4%,-5
CCC(C)(C)NC(=O)C(c1ccc(C)cc1)N(Cc1cccs1)C(=O)c1ccc2c(c1)OCCO2 (stereo not given),?,-21%,15µM*,-22%,-11%,-21
NS(=O)(=O)c1ccc(CCNc2ccc(C(F)(F)F)cn2)cc1,.,-6%,-1%[46.1 µM],-9%,-4%,-77*
Cc1cccn2c(Nc3ccccc3)c(-c3ccccn3)nc12,-14%[46.1 µM],?,?,-29%,-7%,-66*
COc1cc(NC(=O)C2=C(N3CCOCC3)/C(=C/c3ccc(Cl)cc3)CC2)cc(OC)c1OC,-18%,i,16µM*,?,-6%,45
N=C1S/C(=C\c2cccc3ccccc23)C(=O)N1c1ccc(F)cc1,8.9µM*,-19%,?,-21%,-13%,-71*
COc1cccc([C@H]2/C(=C(\O)c3ccc(OC)c(OC)c3)C(=O)C(=O)N2c2cc(C)on2)c1,.,.,-12%[46.1 µM],.,.,.
CN1C2=NCCN2C(=O)c2cc(Cl)ccc21,7%,-7%,-2%[46.1 µM],6%,-11%,53
CCOC(=O)N1CCN(Cc2cc(Cl)c3cccnc3c2O)CC1,?,?,?,-24%,?,-92*
COc1ccccc1C(=O)N[C@@H]1c2ccccc2C2(CCN(Cc3ccc(C)o3)CC2)[C@H]1O,.,-5%,.,-4%,-24%,.
O=C(C[n+]1ccccc1Cl)c1ccccc1,.,-11%,.,.,-22%,.
CC(C)c1cccc(-c2ccc3c(c2)S(=O)(=O)c2cccc(C(=O)NCc4ccccc4)c2C3=O)c1,.,-15%,.,-11%,?,-4
CN(C)c1ccc(/C=C/c2ccnc3ccccc23)c(F)c1,.,i,.,.,15%,.
O=C(CCl)Nc1cccc2ncccc12,?,3.5µM*,?,-14%,?,-99*
CCN(CC)C(=O)c1ccc2nc3ccccc3nc2c1,21%,2.2µM*,25%,45%,?,-95*
Cc1nc(N2CCCC2)c2c(C(=O)N3CCN(c4cccc(Cl)c4)CC3)c(C)oc2n1,-19%[46.1 µM],-18%,.,-20%,-28%,28
O=[N+]([O-])c1cccc(-c2nc3ccc([N+](=O)[O-])cc3[nH]2)c1,-9%,.,?,-6%,.,11
Cc1cc(C)c2nc(NNC(=O)c3ccc(S(=O)(=O)N4CCCCC4)cc3)sc2c1,?,?,?,-6%,?,-96*
CCOC(=O)c1cc(C#N)c(N2CCOCC2)nc1-c1ccccc1,-21%,-4%,0%[46.1 µM],?,0%,-35
N#Cc1c(Nc2ccccc2)[n+]([O-])c2ccc(Cl)cc2[n+]1[O-],3.2µM*,-15%,?,-13%,?,?
OCCCNc1cc(-c2ccnc(Nc3cccc(Cl)c3)n2)ccn1,.,?,.,?,1µM*,-97*

# High-throughput results (PubChem)
